ZTA counter = ZTA (EBV) inhibition in EBNA-1 counter-screen | P03206 | ZTA-DNA binding, fluorescence polarization | inhibition, % at 11 µM | 320,000 tested, 0.15% active; in the data active means inhibition above about 33%
Target sequence (P03206 whole entry, looked up): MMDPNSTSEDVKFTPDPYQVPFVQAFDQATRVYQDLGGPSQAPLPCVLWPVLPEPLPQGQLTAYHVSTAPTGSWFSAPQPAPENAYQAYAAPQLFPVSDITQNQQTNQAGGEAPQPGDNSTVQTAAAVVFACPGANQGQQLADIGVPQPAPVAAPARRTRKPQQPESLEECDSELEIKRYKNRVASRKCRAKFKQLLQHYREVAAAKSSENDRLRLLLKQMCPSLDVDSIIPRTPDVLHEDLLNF
NLRP3 yeast inh = blocks the NALP3 inflammasome reconstituted in yeast; Yeast reconstituted NLRP3/ASC/caspase-1, beta-gal luminescence, 24 h; inhibition, % at 10 µM; 330,000 tested, 0.39% active; AID 2825;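 active means inhibition of 50% or more; inactive means inhibition below 50%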
NALP1 yeast inh = inhibitors of NALP1 inflammasome in yeast | S. cerevisiae NALP1/ASC/caspase-1 growth, X-gal OD620, 72 h | inhibition, % at 10 µM | 280,000 tested, 0.61% active; in the data active means inhibition mostly above about 24%, no sharp cut-off; inactive means mostly below about 32%
EBNA-1 inhibitor = blocks EBNA-1 binding to DNA. EBNA-1 DNA binding, fluorescence polarization. inhibition, % at 14.8 µM. 300,000 tested, 0.34% active. AID 1950; in the data active means inhibition above about 28%
PolyA inh = yeast polyadenylation inhibition. 300,000 tested, 0.02% active. S. cerevisiae SKY197-pL101 polyadenylation reporter, beta-gal luminescence; efflux-impaired pdr1/pdr3 knockout yeast; score 100 = 6 SD above DMSO. AID 1875. activity score, % at 12 µM;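 active means lowest replicate activity score at least 50, where 100 means six control SD above control mean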;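 further: yeast exposed to compound for 9 h at 30 °C; higher score means more reporter readthrough which indicates perturbed polyadenylation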
dFosB act-1 = activators of mouse delta FosB homodimer; purified delta FosB, TAMRA-CDK5 oligo fluorescence polarization; percent of positive-control signal above neutral wells; P13346; activation, % at 25 µM; 340,000 tested, 0.99% active;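 active means mean activation above about 17%, with every replicate also reaching it, limit read from the data, passing the limit was not always enough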
Target sequence (P13346 whole entry, looked up): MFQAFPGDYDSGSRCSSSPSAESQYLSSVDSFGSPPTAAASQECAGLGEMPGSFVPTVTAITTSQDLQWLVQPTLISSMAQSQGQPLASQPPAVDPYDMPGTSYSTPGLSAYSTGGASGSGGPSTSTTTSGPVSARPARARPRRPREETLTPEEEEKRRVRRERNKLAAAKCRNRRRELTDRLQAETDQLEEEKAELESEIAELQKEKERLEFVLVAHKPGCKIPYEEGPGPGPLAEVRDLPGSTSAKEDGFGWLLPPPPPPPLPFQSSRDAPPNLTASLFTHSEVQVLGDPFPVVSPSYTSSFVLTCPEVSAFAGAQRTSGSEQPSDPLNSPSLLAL
dFosB act-2 = delta FosB (mouse) homodimer activation; 2,400 tested, under 10 active; shares compounds with dFosB act-1; AID 588690; purified delta FosB, TAMRA-CDK5 oligo fluorescence polarization; normalised: neutral wells 0, positive control 100; activation, % at 24.9 µM;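 active means highest replicate activation at or above 34% and every replicate reaching that threshold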;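 further: higher polarization means more probe DNA bound by delta FosB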
A number is an active result; - = inactive; . = no result shown. Compounds with a hit are over-represented: about 2.2% of the library has one in this group of screens.

SMILES | ZTA counter | NLRP3 yeast inh | NALP1 yeast inh | EBNA-1 inhibitor | PolyA inh | dFosB act-1 | dFosB act-2
CC(C)NC(=O)C1(S(=O)(=O)c2ccccc2)CC=CC1 | - | - | - | - | - | - | .
Cc1ccc2c(c1)CC(C)N2S(=O)(=O)c1nnc(NC(=O)CC(C)C)s1 (configuration not stated) | - | - | - | - | - | 27 | -
O=C(Nc1ccccc1F)c1ccc(-c2cccc([N+](=O)[O-])c2)o1 | - | - | - | - | - | - | .
CC(=O)c1ccc(N2CCN(C(=O)CCC(=O)Nc3ccc4nc(N5CCN(C)CC5)cc(C)c4c3)CC2)cc1 | - | - | - | - | - | - | .
O=C(NCCC1=CCCCC1)c1cc(S(=O)(=O)N2CCOCC2)c(Cl)cc1Cl | - | - | . | - | - | 19 | -
COc1cc2c(cc1NC(=O)CSc1nccn1C)oc1ccccc12 | - | - | - | - | - | - | .
CCOc1ccc(C(=O)Nc2ccccc2C#N)cc1[N+](=O)[O-] | - | - | - | - | - | - | .
CCOc1cc(CNCCCN2CCOCC2)cc(Br)c1OCc1ccccc1Cl | - | - | - | - | - | 21 | -
CCOc1ccc(-c2nnn(CC(=O)NCc3ccc(F)cc3)n2)cc1OCC | - | - | - | - | - | 41 | -
COC(=O)c1ccc(NC(=O)Cn2cnc3c(nnn3-c3cccc(OC)c3)c2=O)cc1 | - | - | - | - | - | 37 | -
COc1ccccc1N1CCN(C2=Nc3cccc4cccc2c34)CC1 | - | - | - | - | - | 26 | -
O=C(Cn1c2ccccc2c(=O)c2ccccc21)Nc1cccc(F)c1 | - | - | - | - | - | 37 | -
N#C/C(=C\c1ccc(C#N)cc1)C(=O)c1ccccc1 | . | . | - | . | - | - | .
O=C(COC(=O)c1ccc(Br)cc1)NCc1ccc(F)cc1 | - | - | - | - | - | 20 | -
O=C(Cn1nnc(-c2ccccc2F)n1)Nc1ccc2c(c1)OCCO2 | - | - | - | - | - | - | .
CCOC(=O)c1c(C)[nH]c(C(=O)OCC(=O)Nc2ccccc2)c1C | - | - | . | . | . | 27 | -
CC(=O)c1ccc(NC(=O)c2ccc(COc3ccccc3[N+](=O)[O-])o2)cc1 | - | - | - | - | - | 27 | -
COC(=O)c1ccc2c(=O)[nH]c(CSc3nc(C)cs3)nc2c1 | - | - | - | - | - | - | .
Clc1ccc(-c2nnc(NCc3ccccc3)c3ccccc23)cc1 | - | - | - | - | - | 18 | -
COc1ccc2cnn(-c3ccc(OC(F)(F)Cl)cc3)c(=O)c2c1OC | - | - | - | - | - | - | .
Cc1nn(Cc2c(Cl)cccc2Cl)c(C)c1NC(=O)c1sc2ccccc2c1Cl | - | - | - | - | - | 40 | -
CCOc1ccc(-c2nnn(CC(=O)Nc3cccc(OC)c3)n2)cc1OCC | - | - | - | - | - | 19 | -
COc1ccc(C2=NOC(Cn3nc(C(=O)NCc4cccc(Br)c4)cc3-c3ccccc3)C2)cc1 (configuration not stated) | . | - | . | . | . | - | .
c1ccc(CC2CCN(C3=Nc4cccc5cccc3c45)CC2)cc1 | - | - | . | - | - | 23 | -
O=C(Nc1ccnn1C1CCN(C2CCOCC2)CC1)c1cccc(F)c1 | - | - | - | - | - | - | .
SMILES | ZTA counter | NLRP3 yeast inh | NALP1 yeast inh | EBNA-1 inhibitor | PolyA inh | dFosB act-1 | dFosB act-2
COc1ccc(-n2c(C)cc(C(=O)CN3C(=O)c4ccccc4C3=O)c2C)cc1 | - | - | - | - | - | - | .
CCc1ccc2oc(C(=O)NCC(c3ccc(OC)cc3)N3CCCCC3)c(C)c2c1 (configuration not stated) | - | - | - | - | - | 21 | -
Nc1ccccc1C(=O)C[C@H](N)C(=O)O | . | . | . | . | . | - | .
CCC1(C)CN=C(c2ccccc2)NC1 (configuration not stated) | . | . | . | . | . | - | .
O=c1[nH]c(/C=C/c2cccc3ccccc23)nc2ccccc12 | - | - | - | - | - | 25 | -
COCc1ccc(-c2ccc3c(c2)c(C#Cc2ccsc2)c(-c2cc(OC)cc(OC)c2)n3C)cc1 | - | - | . | . | . | - | .
CC(C)CN(C(=O)COC(=O)CSc1ccccc1)c1c(N)n(Cc2ccccc2)c(=O)[nH]c1=O | - | - | . | - | - | 29 | -
Cn1cc(S(=O)(=O)N2CCCC2)cc1C(=O)NCCc1ccccc1 | - | - | - | - | - | - | .
COc1cc(/C=C2\SC(=Nc3ccccc3)N(CCc3c[nH]c4ccccc34)C2=O)ccc1OC(C)C(=O)O (configuration not stated) | - | - | - | - | - | - | .
O=C(CNC(=O)c1cccc(N2C(=O)c3ccccc3C2=O)c1)Nc1ccc(F)c(F)c1 | - | - | . | . | . | 33 | -
Cc1[nH]c2ccccc2c1C(=O)CN1C(=O)C(=O)N(C2CCCC2)C1=O | - | - | - | - | - | 47 | -
COc1ccc(CNc2ncnc3cc(Cl)ccc23)cc1OC | . | . | - | . | - | - | .
O=c1[nH]cnc2c1c(-c1ccccc1)cn2-c1cccc(Cl)c1 | - | - | - | - | - | - | .
Cn1nc(-c2ccc(C(=O)Nc3ccc(F)cc3)cc2)c2ccccc2c1=O | - | - | - | - | - | 51 | -
COc1ccc(Cl)cc1C(=O)NC(=S)Nc1cc(-c2nc3ccccc3[nH]2)ccc1C | - | - | - | - | - | 36 | -
N#Cc1cn(-c2cccc(C(F)(F)F)c2)c(=O)[nH]c1=O | - | - | - | - | - | - | .
O=C(COC(=O)/C=C/c1ccc([N+](=O)[O-])cc1)Nc1ccc(F)cc1 | - | - | . | . | . | 19 | -
Cn1nc(-c2ccc(C(=O)Nc3cccc(Cl)c3)cc2)c2ccccc2c1=O | - | - | - | - | - | 40 | -
CC(C)CN(C(=O)CSc1nnnn1-c1ccccc1)c1c(N)n(CC(C)C)c(=O)[nH]c1=O | - | - | - | - | - | 38 | -
O=C(Nc1ccc(CN2CCOCC2)cc1)c1ccc(-c2cccc([N+](=O)[O-])c2)o1 | - | - | - | - | - | 17 | -
CC(Sc1ccccc1)C(=O)NCC(c1ccco1)N1CCCCC1 (configuration not stated) | - | - | . | - | - | - | .
COc1ccc(OC)c2c1cc(C(=O)N[C@@H](C)C(=O)N[C@@H](C(=O)O)c1ccccc1)n2C | - | - | - | - | - | - | .
Cc1nc(Cl)c(Cl)n1CCOc1ccccc1 | - | - | - | - | - | - | .
CCCCCC1=C(C(=O)OC)C(C(=O)OCC)N(S(=O)(=O)C(F)(F)F)c2ccccc21 (configuration not stated) | . | . | . | . | . | - | .
C=CCn1c(=S)[nH]c2cc(-c3ccccc3)sc2c1=O | - | - | - | - | - | 40 | -

From PubChem
